High-throughput results deposited in PubChem by National Center for Advancing Translational Sciences (NCATS).
Rows were chosen to be rich in hits. Some 10% of all compounds tested hit in one or more screens of this group.
G9a inh: G9a (human) methyltransferase inhibition; Q96KQ7; G9a H3K9 monomethylation, AlphaScreen, 2 h; Potency, µM (doses to about 102 µM), for inactives: at the top dose activity, negative = inhibition, hits mostly inhibitors; 8.8% of 350,000 active; AID 504332; also: % is scaled to controls: 0 for no effect and ±100 for the full control effect; nearly all actives have a fitted effect of over 75% in size
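AlphaScreen detection with an anti-monomethyl H3K9 antibody quantified product after a 2 h room-temperature reaction containing 500 nM biotinylated H3K9 peptide, 20 µM SAM and 20 nM enzyme, which had been preincubated 15 min with compound.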
L3MBTL1 block: blocks human L3MBTL1; Q9Y468; Potency, µM (series often up to 57.1 µM), inactives show top-dose activity, negative = inhibition, most hits filed as inhibitors; AlphaScreen L3MBTL1–H3K9me1 peptide binding; 0.66% of 230,000 active; AID 485360; also: % is scaled to controls: 0 for no effect and ±100 for the full control effect; nearly all actives have a fitted effect of over 60% in size
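L3MBTL1 (50 nM) pre-complexed 30 min with biotinylated H3(1-15)K9me1 peptide (75 nM), then compounds added for 30 min at room temperature; AlphaScreen streptavidin donor/nickel chelate acceptor beads (10 ug/mL final) read after 30 min dark incubation.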
JMJD2A Tudor: JMJD2A Tudor domain (human) inhibition. O75164. AlphaScreen JMJD2A-Tudor / H3K4me3 peptide binding. Potency, µM (doses to about 114 µM), for the others: top-dose activity change, negative = inhibition, hits mostly inhibitors. 4.4% of 390,000 active. AID 504339; also: % is scaled to controls: 0 for no effect and ±100 for the full control effect; nearly all actives have a fitted effect of over 50% in size
GLS inh: blocks human kidney-isoform glutaminase activity; O94925; GLS enzymatic activity, qHTS titration; Potency, µM (doses to about 45.5 µM), for inactives: top-dose activity change, negative = inhibition, most hits filed as inhibitors; 0.21% of 410,000 active; also: % is scaled to controls: 0 for no effect and ±100 for the full control effect
Target sequence (O94925 whole entry, looked up, canonical isoform): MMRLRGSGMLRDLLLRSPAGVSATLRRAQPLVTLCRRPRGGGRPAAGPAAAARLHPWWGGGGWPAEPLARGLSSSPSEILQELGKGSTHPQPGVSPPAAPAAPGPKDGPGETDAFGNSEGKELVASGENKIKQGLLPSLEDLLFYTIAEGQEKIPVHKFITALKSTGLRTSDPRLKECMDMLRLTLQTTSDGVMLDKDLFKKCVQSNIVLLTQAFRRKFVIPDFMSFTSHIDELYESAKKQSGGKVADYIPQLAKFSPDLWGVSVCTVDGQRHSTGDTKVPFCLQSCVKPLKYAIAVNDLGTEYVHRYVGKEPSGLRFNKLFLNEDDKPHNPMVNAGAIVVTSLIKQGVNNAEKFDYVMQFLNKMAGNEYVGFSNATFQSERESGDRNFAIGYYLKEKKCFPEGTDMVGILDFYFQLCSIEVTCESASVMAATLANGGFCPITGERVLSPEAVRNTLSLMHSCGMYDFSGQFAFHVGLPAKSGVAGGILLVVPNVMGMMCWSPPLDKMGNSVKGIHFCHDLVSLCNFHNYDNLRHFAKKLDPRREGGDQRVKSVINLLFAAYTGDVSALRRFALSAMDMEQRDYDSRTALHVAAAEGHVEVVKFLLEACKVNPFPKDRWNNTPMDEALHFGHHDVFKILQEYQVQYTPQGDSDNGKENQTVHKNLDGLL
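Two-point fluorescence kinetic (t0, 30 min RT) for hKGA; glutamate detected via glutamate oxidase–HRP–Amplex Red. Substrate: 1 mM L-glutamine solution; buffer 45 mM KH2PO4, pH 8.2.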
HP1b binding inh: HP1-beta chromodomain-methylated histone interaction inhibition; AID 540317; Potency, µM (highest dose often 114 µM), for inactives: at the top dose activity change, negative = inhibition, usual class: inhibitors; 0.56% of 390,000 active; AlphaScreen HP1-beta / biotin-H3K9me3 peptide binding; P83916; also: nearly all actives have a fitted effect of over 70% in size
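Compound inhibition of the preformed complex between 50 nM HP1-beta and 50 nM biotinylated H3K9me3 peptide was read by AlphaScreen. Buffer was PBS pH 7.4 with 0.01% Tween-20. Incubations ran 30 min at room temperature, with 10 ug/mL donor/acceptor beads.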
BAZ2B inh: inhibitors of human BAZ2B bromodomain; Q9UIF8; AlphaScreen BAZ2B-H3K14Ac peptide displacement; Potency, µM (top dose mostly 114 µM), without a hit: top-dose activity change, negative = inhibition, most hits filed as inhibitors; 4.4% of 360,000 active; AID 504333; also: % is scaled to controls: 0 for no effect and ±100 for the full control effect; nearly all actives have a fitted effect of over 60% in size
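AlphaScreen displacement of biotin-H3(5-23)K14Ac peptide (50 nM final) from BAZ2B (50 nM final) in PBS pH 7.4, 0.01% Tween-20; complex preformed 30 min RT, then compounds (top 110 uM) 30 min RT, beads 20 min dark.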
An asterisk follows results filed as active; ? = inconclusive; . = not tested or not shown; ! = not active in a repeat; [ ] = dose if it differs, or a comment. Calls follow the shape of the dose curve; as a rule, active = well fitted curve in the direction sought with a large enough effect; inconclusive = small, poorly fitted or top-dose-only effect, or another doubt; inactive = no such curve, though single readings can be large; an effect the other way counts as inactive or inconclusive. Potency is read from the fitted curve at half-maximal effect.

SMILES | G9a inh | L3MBTL1 block | JMJD2A Tudor | GLS inh | HP1b binding inh | BAZ2B inh
CC1=C(C(=O)NCc2ccccc2C)C2(CCCCCC2)OC1=O | 2%[59 µM] | . | -36% | 2% | -22% | 4%
Cc1oc(-c2ccc(C(=O)Nc3cccc(C(F)(F)F)c3)cc2)nc1CSc1ccccc1 | -1%[59 µM] | . | -14% | -11% | 26% | -15%
O=C(N/N=C/c1ccncc1)c1cc2ccccc2cc1O | ? | . | -33% | ? | 27% | -30%
COc1cc(CN2CCCN(C)CC2)cc([N+](=O)[O-])c1O | . | -4% | 0.89µM* | -10% | ? | ?
CC(=O)c1cccc(NC(=O)CSc2nnc3ccc(-c4ccc(Cl)cc4)nn23)c1 | -3%[59 µM] | . | -7% | 7% | 45% | -14%
O=C(O)c1ccc(Cl)c2c1C1C=CCC1C(c1ccccn1)N2 (stereo unspecified) | 2µM* | . | . | . | . | 25µM*
CC(C)Oc1ccc(CNC(=O)c2ccc3nc(C(C)C)oc3c2)cc1 | 9%[59 µM] | . | -9% | -1% | 49%[57 µM] | 16%
COc1ccc(C2C(C(=O)c3ccc(C)o3)=C(O)C(=O)N2Cc2cccnc2)cc1 (stereo unspecified) | 50µM* | . | 35µM* | -29% | 16% | -17%
NCc1cc2c3c(c1)CCCN3CCC2 | 16µM* | . | -11% | 8% | -1% | 50µM*
CCOc1cc(C(=O)Nc2cc3c(cc2N2CCCC2)n(C)c(=O)n3C)cc(OCC)c1OCC | . | . | -29% | -1% | 32% | 89µM*
Cc1cccc2nc(-c3ccco3)c(Nc3ccc4c(c3)OCCO4)n12 | ? | . | 56µM* | -2% | ? | 35µM*
O=[N+]([O-])c1ccccc1/C=N/Nc1nccnc1Cl | 88%[59 µM] | -1% | ? | 24% | -5% | ?
CCOC(=O)CNC(=O)CSc1nnc(-c2ccco2)n1Cc1ccco1 | 28µM* | 29% | 28µM* | -10% | 28% | -4%
O=C(CCn1c(=O)c2cccn2c2cccnc21)NCc1ccccc1Br | -3%[59 µM] | . | 7% | -11% | 38% | -2%
Cc1cccc(C2NC(=O)c3c(sc(C)c3C)N2)c1O (stereo unspecified) | 4%[12.7 µM] | -14% | -15% | -7% | 16% | -10%
COC(=O)CN1C(=O)CSc2ccc(S(=O)(=O)Nc3ccc(C)c(Cl)c3)cc21 | -31%[59 µM] | . | -24% | -6% | 4% | -10%
COc1ccc(S(=O)(=O)N2CCC(N3CCN(c4ccccc4OC)CC3)CC2)cc1 | 3.2µM* | -3% | 1.8µM* | 0% | 40µM* | 40µM*
Cn1c(=S)[nH]c2sc3c(c2c1=O)CCC(C(C)(C)C)C3 (stereo unspecified) | 40µM* | . | . | . | . | 3%
COCCN=C1Sc2nc3c(C)cccc3cc2CN1Cc1ccco1 | 11%[2.33 µM] | -7% | ? | 5% | -21% | -9%
O=C(NCCc1ccc(O)c(O)c1)C1COc2ccccc2O1 (stereo unspecified) | 2.2µM* | . | 18µM* | ? | 35µM* | -13%
CC(=O)Nc1ccc(NS(=O)(=O)c2ccc3ccccc3c2)cc1 | -3%[12.7 µM] | . | 28µM* | -14% | -9% | -6%
Cc1ccc(-c2noc(-c3ccc(NC4CCCC4)c([N+](=O)[O-])c3)n2)cc1 | 1%[59 µM] | . | -27% | -7% | 50% | ?
COc1ccc(N2C(=O)CCC(C(=O)N3CCCCC3)C2c2ccc(OC)c(OC)c2)cc1 (stereo unspecified) | 56µM* | 8% | -1% | -3% | 12% | 10%
Cc1ccc(C)c(N2CCN(C3(c4ccccc4)C(=O)c4ccccc4C3=O)CC2)c1 | 7.1µM* | . | ? | -1% | -24% | 6.3µM*
Cc1cccc(N=Nc2cn[nH]c2-c2ccco2)c1 | ? | ? | -11%[11.4 µM] | 11% | ? | 20µM*
SMILES | G9a inh | L3MBTL1 block | JMJD2A Tudor | GLS inh | HP1b binding inh | BAZ2B inh
Clc1ccc(C2=NNC(=NCC3CCCO3)SC2)cc1 (stereo unspecified) | ? | -8% | -36% | 1% | 2% | ?
COc1ccc(NC(=O)c2c(NCc3ccc(OC)c(OC)c3OC)sc3c2CCC3)c(OC)c1 | 13µM* | . | ? | -3% | -15% | -30%
CC(C)(C)C(=O)Nc1ccccc1C(=O)NCCCn1ccnc1 | -3% | -26% | 50µM* | 1% | 24% | 18µM*
COc1ccc(NC(=O)Nc2cnccn2)c(OC)c1 | . | . | -10% | 7% | 20% | 1%
O=C(CN1CCCCCC1)N/N=C/c1cccc(Cl)c1Cl | ? | 0% | 10µM* | 14% | ? | 56µM*
CCOC(=O)c1ccc(NC(=O)CSc2nc(-c3ccc(F)cc3)cc(C(F)(F)F)c2C#N)cc1 | -24%[59 µM] | . | -4% | 5% | 50% | -3%
O=C(NC1c2ccccc2-c2ccccc21)c1ccco1 | 9% | 4% | 56µM* | 12% | -14% | 9%
Cc1ccnc(SC2CC(=O)N(c3ccc([N+](=O)[O-])cc3)C2=O)n1 (stereo unspecified) | 35µM* | -2% | -5% | -8% | 52% | -24%
Cc1cc(C)cc(NC(=O)c2ccc3c(O)c(S(=O)(=O)c4ccccc4)c(=O)[nH]c3c2)c1 | -35%[59 µM] | . | -31% | 13% | -5% | -25%
Cc1cc(C)c(NC(=O)CSc2n[nH]c(-c3ccccc3Cl)n2)c(C)c1 | -4%[59 µM] | . | -10% | 1% | 17%[57 µM] | 2%
Cc1ccc(/C=N/NC(=O)CN2C(=O)CSc3ccccc32)o1 | 45µM* | . | -5% | -13% | 25% | -2%
Cc1ccc(-c2nc3ccccc3c(=O)n2O)cc1 | 32µM* | . | 35µM* | -2% | 18% | ?
O=C(Nc1ccccc1)Nc1cccc2ccccc12 | . | 7% | -5% | -3% | 13% | 2%
COc1ccccc1-c1cc(N)n(S(=O)(=O)c2cccc3nsnc23)n1 | 50µM* | . | ? | 0% | -41% | ?
C=CCc1ccccc1OCCn1ccnc1 | 8.9µM* | 0% | -91%[57.1 µM] | -1% | ? | 50µM*
CC12COC3(P(=O)(c4ccccc4)c4ccccc4)CC1CCC23CP(=O)(c1ccccc1)c1ccccc1 (stereo unspecified) | ? | -5% | -23% | -2% | 9% | 71µM*
CCOc1ccc2c(c1)nc(C)n2C | . | 11% | -9% | 7% | 22% | -7%
COC(=O)NNC(=S)Nc1cc(OC)ccc1OC | 45µM* | . | ? | 4% | -9% | ?
